The list is not random: actives were taken first. Their share in the collection is about 4.1%.
Sm TGR inh – inhibitors of Schistosoma mansoni thioredoxin glutathione reductase; purified TGR, DTNB reduction, TNB absorbance 405 nm; 360,000 tested, 3% active; Potency, µM (series often up to 114 µM), for inactives: at the highest dose activity change, negative = inhibition, hits mostly inhibitors; AID 485364; Q962Y6; further: nearly all actives have a fitted effect of over 60% in size
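First, TGR (20 nM dispensed) and NADPH were mixed with compound. Second, a 15 min room-temperature incubation followed. Third, further NADPH and then DTNB were added to start the reaction. Finally, TNB absorbance was monitored kinetically.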
FMDV inh – antivirals against foot and mouth disease virus. FMDV antiviral cell-based qHTS. Potency, µM (titrated, usually from 57.9 µM), without a hit: at the top dose activity change, negative = inhibition, most hits filed as inhibitors. 410,000 tested, 1.2% active; calls by dose curve; tested in HEK293T cells; further: read-out not given here; nearly all actives have a fitted effect of over 45% in size
AmpC no deterg – blocks E. coli AmpC beta-lactamase in detergent-free assay; AID 485341; AmpC nitrocefin hydrolysis, absorbance 480 nm, 0.0001% Triton; Potency, µM (titrated, usually from 57.1 µM), inactives show at the top dose activity change, negative = inhibition, most hits filed as inhibitors; P00811; 330,000 tested, 0.52% active;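 further: plate controls were no compound for no effect and no enzyme for full effect; nearly all actives have a fitted effect of over 20% in size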
Target sequence (P00811 whole entry, looked up): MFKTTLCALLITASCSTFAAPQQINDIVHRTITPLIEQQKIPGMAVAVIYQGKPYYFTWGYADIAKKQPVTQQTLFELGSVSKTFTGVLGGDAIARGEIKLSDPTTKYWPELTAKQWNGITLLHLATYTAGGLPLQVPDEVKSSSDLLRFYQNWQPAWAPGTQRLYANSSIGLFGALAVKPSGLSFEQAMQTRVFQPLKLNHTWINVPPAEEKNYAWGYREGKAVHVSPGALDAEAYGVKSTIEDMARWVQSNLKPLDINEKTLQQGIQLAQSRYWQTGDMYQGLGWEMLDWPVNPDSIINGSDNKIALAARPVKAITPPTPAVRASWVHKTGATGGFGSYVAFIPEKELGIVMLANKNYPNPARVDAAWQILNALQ
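20 mM phosphate pH 7.0 + 0.01% (detergent screen) or 0.0001% Triton X-100; 5.3 nM AmpC reagent; cpd preinc 15 min RT; nitrocefin (800 uM stock) to start; A480 q20 s × 4 min; Activity was normalised to no-enzyme and no-compound control wells.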
AMA1 RON2 block – AMA1-RON2 (P. falciparum) interaction inhibition; Potency, µM (highest dose often 58.2 µM), without a hit: top-dose activity change, negative = inhibition, actives largely listed as inhibitors; 360,000 tested, 0.2% active; AlphaScreen AMA1-biotinylated RON2 peptide binding; AID 720542;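 further: 0% = vehicle wells and -100% = peptide control; nearly all actives have a fitted effect of over 45% in size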
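AMA1 (3D7) with his tag at 25 nM final met compounds first, then biotinylated RON2 peptide at 25 nM; detection used donor plus acceptor beads, 10 µg/mL apiece, read by AlphaScreen after 30 min at room temperature.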
AmpC detergent – blocks E. coli AmpC beta-lactamase in detergent assay; 370,000 tested, 0.041% active; Potency, µM (series often up to 114 µM), without a hit: at the top dose activity change, negative = inhibition, actives largely listed as inhibitors; AmpC hydrolysis of nitrocefin, absorbance 480 nm, 0.01% Triton; P00811; AID 485294;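 further: 0% = no-compound wells and -100% = no-enzyme wells; nearly all actives have a fitted effect of over 25% in size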
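AmpC (5.3 nM in the dispensed reagent) in 20 mM phosphate pH 7.0 with 0.01% (detergent screen) or 0.0001% Triton X-100 was preincubated with compounds for 15 min at room temperature. Nitrocefin was then added from an 800 uM solution, and hydrolysis was followed at 480 nm.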
The depositor's hits bear a star; ? = inconclusive; . = not tested or not shown; [ ] = remark or other dose. Unless noted, the call rests on the fitted dose curve; in most records, active means well fitted curve in the direction sought with a large enough effect; inconclusive means small, poorly fitted or top-dose-only effect, or another doubt; inactive means no such curve, though single readings can be large; an effect the other way counts as inactive or inconclusive. Unless noted, on the % scale 0 is the no-effect control and ±100 the full control effect; potency means the concentration at half of the fitted maximal effect.

SMILES | Sm TGR inh | FMDV inh | AmpC no deterg | AMA1 RON2 block | AmpC detergent
CC1(C(=O)Nc2cccc(Oc3ccccc3)c2)CCN1Cc1cc2ccccc2o1 (centres undefined) | . | -11.8% | . | -9.3% | .
COc1ccc(CN(C(=O)/C=C/c2ccco2)C2CCS(=O)(=O)C2)cc1 (centres undefined) | 2µM* | 9.9% | 41.9% | 3.9% | 0.4%
O=C(c1ccc(S(=O)(=O)Cc2ccccc2F)c([N+](=O)[O-])c1)N1CCCC1 | 10µM* | ? | 0.3% | -5.0% | 1.0%
COCCNC(=O)Cn1c(=O)n(CCCCCC(=O)NCc2ccccc2Cl)c(=O)c2sccc21 | -1.5% | -12.3% | . | . | 16.8%
COc1ccc(S(=O)(=O)NCc2nc(N3CCCC3)c3cccc(C)c3n2)cc1OC | . | -5.3% | . | . | .
CCOC(=O)C1=C(C)Nc2ccccc2N=C1NC(=O)c1cccc(S(=O)(=O)N(C)C)c1 | -2.5%[11.4 µM] | -15.2% | -13.7% | -9.5% | -14.5%
CCCCC(=O)OC1CCC2C3CCc4cc(O)ccc4C3CCC12C (centres undefined) | . | -16.2% | . | 4.9% | .
O=C(NCCSc1c(-c2ccc(Br)cc2)[nH]c2ccccc12)c1ccc(S(=O)(=O)N2CCOCC2)cc1 | 3.8% | -16.9% | . | . | 6.3%
N#Cc1ccc(NC(=S)Nc2ccccc2)cc1 | 44.7µM* | 0.0% | -7.9% | -3.4% | -9.6%
Cc1c(C(=O)Nc2ccc3c(c2)OCCO3)sc2nc(-c3ccccc3)cn12 | -1.4% | 15.8µM* | 1.6% | -24.0% | 0.9%
O=C(CN1C(=O)COc2ccc(S(=O)(=O)N3CCOCC3)cc21)N1CCN(c2ccc(Cl)cc2)CC1 | 1.2% | -18.6% | . | . | 2.6%
Cc1[nH]n(-c2ccccc2)c(=O)c1N=Nc1c(O)cc(S(=O)(=O)N(C)C)c2ccccc12 | ? | 12.6µM* | -27.2% | 49.2% | -14.1%
CCOc1ccc(N2C(=O)/C(=C/c3ccco3)N(C)C2=S)cc1 | 50.1µM* | -28.4% | -38.3% | -17.5% | -8.7%
CC(C)(C)NC(=O)C(c1ccc(O)cc1)N(Cc1ccco1)C(=O)Cn1nnc(-c2cccs2)n1 (centres undefined) | 17.8µM* | . | -48.1% | -3.5% | -5.4%
CC(=O)Nc1ccc(C(=O)/C=C/c2ccco2)cc1 | 8.91µM* | 41.4% | -33.1% | -17.1% | -10.0%
CCC(=O)[C@@H](C)[C@@H](O)[C@H](C)C[C@@H](C)C1OC(=O)C[C@@]2(O)CC=C(C)C(O2)C(C)=CCCC[C@H](O[C@H]2C[C@@H](OC(N)=O)[C@H](O)[C@@H](C)O2)C=C[C@H](C)C[C@H]1C (some centres undefined) | . | 17.8µM* | . | 2.9% | .
O=C1CN(CC(=O)N2CCCCC2)c2ccccc2O1 | 11.2µM* | 18.1% | -3.7% | 20.1% | -2.4%
CCOC(=O)c1oc2ccccc2c1NC(=O)c1ccc(Cl)s1 | 4.1% | -16.2% | 7.08µM* | 1.9% | ?
Cc1cc(C(=O)Nc2ccccc2-c2nc(CNC(=O)c3sc(C)nc3C)c(C)o2)c(C)o1 | . | 0.6% | . | . | .
Oc1ccc(COC2CCN(Cc3ccccc3)C2)c2cccnc12 (centres undefined) | 44.7µM* | . | -3.6% | . | ?
CN(C)CCCNc1ncnc2scc(-c3ccccc3)c12 | 15.0% | -12.0% | -2.1% | -2.4% | ?
Cc1ccc(NC(=O)Cn2cc(C(=O)c3ccco3)c3ccccc32)cc1C | 4.3% | -15.8% | . | . | 28.2%
COc1ccccc1NC(=O)Nc1ccc(Cc2ccncc2)cc1 | 9.2% | 6.2% | -21.3%[2.29 µM] | -1.5% | ?
CCCCN1C(=O)C(CC(=O)NC2CCCC2)CC(C(=O)N2CCOCC2)=C1C (centres undefined) | . | 39.8µM* | . | 0.0% | .
Cc1ccc(NC(=O)CCS(=O)(=O)c2ccc(Br)cc2)nc1 | 15.8µM* | -13.9% | -16.1% | 11.9% | -2.9%
SMILES | Sm TGR inh | FMDV inh | AmpC no deterg | AMA1 RON2 block | AmpC detergent
CCOC(=O)C1CCCN(c2c(N3CCN(C)CC3)c(=O)c2=O)C1 (centres undefined) | 5.62µM* | 0.0% | -15.5% | 15.1% | ?
COc1ccc(CN2Cc3cnnn3-c3ccccc3C2c2ccccc2)cc1 (centres undefined) | . | 0.0% | . | -1.1% | .
C1=CC2=NC34CCCCC3CC3=C(CCCC3)N4C2=CC1=NC1CCCCC1 (centres undefined) | . | 28.2µM* | . | -3.4% | .
CCN(CC)C(=O)CSc1nnc(-c2ccc(S(=O)(=O)N3CCOCC3)cc2)n1C | 1.9% | -5.0% | 1.5% | -5.3% | -3.3%
CC1(C)CC(=O)C(CC2=C(O)CC(C)(C)CC2=O)C(=O)C1 | 23.5%[11.4 µM] | -9.1% | -9.9% | -5.2% | -8.4%
Cc1oc(CC(C)C)cc1C(=O)Nc1cccc2ccccc12 | 1.1% | -3.9% | -33.4% | -12.1% | 3.8%
Cc1sc2ncn(CC(=O)N3CCN(c4ccccc4F)CC3)c(=O)c2c1S(=O)(=O)N1CCN(c2ncccn2)CC1 | 6.0% | -27.7% | . | . | 15.5%
CC1(C)CC(=O)C2=C(C1)OC(N)=C(C#N)C2c1ccc[nH]1 (centres undefined) | 17.8µM* | -7.2% | 31.4% | -2.7% | -3.5%
CN(C)/N=C/C=C1\CCC/C(=C\c2ccc(F)c(F)c2)C1=O | 15.8µM* | -21.9% | -8.7%[2.29 µM] | ? | 2.5%
CCOC(=O)C(=CNNc1ccccc1)C(=O)OCC | 2.24µM* | -2.5% | 1.2% | ? | 5.9%
CCN(CC)S(=O)(=O)c1cc(NC(=O)C2CC(=O)N(Cc3ccccc3)C2)ccc1Cl (centres undefined) | -5.7% | 11.2µM* | 48.0% | 52.3% | ?
COc1ccc(N/C(=C(/C(Cl)=C(Cl)Cl)[N+](=O)[O-])n2nnc3ccccc32)cc1OC | 22.4µM* | . | -13.5% | . | -14.7%
O=c1c2ccccc2n(Cc2c(F)cccc2Cl)c(=O)n1CCc1ccccc1 | -0.6% | -13.4% | . | . | 14.7%
O=[N+]([O-])c1cc(C(F)(F)F)ccc1NC1CCN(Cc2ccccc2)CC1 | 0.7% | 0.0% | 10.3% | 12.6µM* | 0.3%
N=C1C(c2nc3ccccc3s2)=C(O)CN1NC(=O)c1ccccc1[N+](=O)[O-] | 6.1% | -11.3% | -4.2%[2.29 µM] | -0.1% | 0.0%
Cc1cnc(C)c(-c2cc(F)cc3c2OC(CNC(=O)c2cc(Cl)ccc2F)C3)n1 (centres undefined) | . | -7.2% | . | . | .
Fc1cccc(/C=C2\CCCC3=C2NC(=S)NC3c2cccc(F)c2)c1 (centres undefined) | 20µM* | -27.6% | ? | 40.4% | -2.5%
Cn1ncc2c(O/N=C(\N)c3ccc(C(F)(F)F)cc3)ncnc21 | 1.3% | 22.4µM* | 47.4% | 2.1% | 1.4%
COc1ccccc1CNC(=O)C1CCN(S(=O)(=O)c2ccc3c(ccn3C)c2)CC1 | 4.4% | -3.4% | . | . | 9.5%
Cc1ccc(/C=C/C(=O)Nc2cccnc2)o1 | 8.91µM* | 57.3% | -24.9% | -2.4% | -12.5%
COc1ccc(-c2nc(C#N)c(NCCCN3CCOCC3)o2)cc1 | -1.8% | 16.3% | 28.2µM* | 25.7% | 5.4%
COc1cc2c(cc1OC)C(COc1ccc3c(C)cc(=O)oc3c1)N(C(=O)c1cccc(C)c1)CC2 (centres undefined) | -1.4% | -10.9% | . | . | -5.8%
CCN(CC)C1CCN(C(=O)c2cnn(-c3ncc4c(n3)-c3ccccc3CCC4)c2COC)C1 (centres undefined) | . | -1.2% | . | . | .

Screening data: PubChem BioAssay, National Center for Advancing Translational Sciences (NCATS)
